# Assay results as given in PMC8384837, “Expanding the binding specificity for RNA recognition by a PUF domain”.
# Key:
# Assay in all cases: yeast three-hybrid, YBZ-1, SC-Leu-His + 0.5 mM 3-AT, 4 days
# Conditions in all cases: tags: N-Gal4 AD-HA kept; label: inside an RPR1-promoter hybrid RNA with tandem MS2 sites; ssRNA
# [1] = target: PUM1 PUF domain R8-WWR (Homo sapiens, UniProt Q14671 828-1176, N1122W;Y1123W;Q1126R)
# How it was run: (§1)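 The interaction score is the log change in how often each variant appears, from input to selection. Frequencies came from PCR-amplified, Illumina-sequenced repeat regions of Pumilio-1 PUF domain libraries grown in strain YBZ-1 (LexA–MS2 coat fusion, HIS3 reporter) alongside matching RNA elements. Input plates were SC-Leu and selection plates were SC-Leu-His + 0.5 mM 3-AT, each for four days, and the log2 calculation used a pseudocount of 1 where a variant was absent.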
# [2] = target: PUM1 PUF domain R8-GWN (Homo sapiens, UniProt Q14671 828-1176, N1122G;Y1123W;Q1126N)
# How it was run: as §1
# [3] = target: PUM1 PUF domain R5-SAG (Homo sapiens, UniProt Q14671 828-1176, C1007S;R1008A;Q1011G)
# How it was run: as §1
# [4] = target: PUM1 PUF domain R7-RSK (Homo sapiens, UniProt Q14671 828-1176, S1079R;N1080S;E1083K)
# How it was run: as §1
# [5] = target: PUM1 PUF domain R5-RMW (Homo sapiens, UniProt Q14671 828-1176, C1007R;R1008M;Q1011W)
# How it was run: as §1
# [6] = target: T1, PUM1 PUF domain R6-RYR (Homo sapiens, UniProt Q14671 828-1176, N1043R;Q1047R)
# T1 sequence: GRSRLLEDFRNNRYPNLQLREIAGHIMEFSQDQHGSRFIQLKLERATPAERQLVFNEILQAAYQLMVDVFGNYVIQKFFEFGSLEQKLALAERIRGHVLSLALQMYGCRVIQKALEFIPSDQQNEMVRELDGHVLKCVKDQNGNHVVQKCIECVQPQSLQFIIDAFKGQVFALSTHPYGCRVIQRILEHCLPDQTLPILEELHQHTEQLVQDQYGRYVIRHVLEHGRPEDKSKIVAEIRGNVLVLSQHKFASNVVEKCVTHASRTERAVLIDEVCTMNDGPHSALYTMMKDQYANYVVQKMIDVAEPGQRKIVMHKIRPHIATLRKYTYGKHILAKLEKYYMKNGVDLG
# How it was run: as §1
# [7] = target: PUM1 PUF domain R1-TLR (Homo sapiens, UniProt Q14671 828-1176, S863T;R864L;Q867R)
# How it was run: as §1
# [8] = target: PUM1 PUF domain R1-YCR (Homo sapiens, UniProt Q14671 828-1176, S863Y;R864C;Q867R)
# How it was run: as §1
# [9] = target: PUM1 PUF domain R3-SPF (Homo sapiens, UniProt Q14671 828-1176, C935S;R936P;Q939F)
# How it was run: as §1
# [10] = target: PUM1 PUF domain R3-PWS (Homo sapiens, UniProt Q14671 828-1176, C935P;R936W;Q939S)
# How it was run: as §1
sequence,measurement,setting,value
GGCUAGAACUAGUGGAUCCCCCGGCGCCCGGCGGCUCGAGCCCGGGUAAGCGUAAAUAGUCUGCAUGCCGCCGGGCGCCAUGCCUGCAGGUCGACUCUAGAAAACAUG,binding signal,[1],4.84 log2 enrichment (interaction score)
same,binding signal,[2],5.24 log2 enrichment (interaction score)
GGCUAGAACUAGUGGAUCCCCCGGCGCCCGGCGGCUCGAGCCCGGGUAAGUGUGAAUAGUCUGCAUGCCGCCGGGCGCCAUGCCUGCAGGUCGACUCUAGAAAACAUG,binding signal,[3],3.06 log2 enrichment (interaction score)
GGCUAGAACUAGUGGAUCCCCCGGCGCCCGGCGGCUCGAGCCCGGGUAAGUUUAAAUAGUCUGCAUGCCGCCGGGCGCCAUGCCUGCAGGUCGACUCUAGAAAACAUG,binding signal,[4],3.42 log2 enrichment (interaction score)
GGCUAGAACUAGUGGAUCCCCCGGCGCCCGGCGGCUCGAGCCCGGGUAAGUGUCAAUAGUCUGCAUGCCGCCGGGCGCCAUGCCUGCAGGUCGACUCUAGAAAACAUG,binding signal,[5],3.01 log2 enrichment (interaction score)
GGCUAGAACUAGUGGAUCCCCCGGCGCCCGGCGGCUCGAGCCCGGGUAAGUGUUAAUAGUCUGCAUGCCGCCGGGCGCCAUGCCUGCAGGUCGACUCUAGAAAACAUG,binding signal,[5],0.73 log2 enrichment (interaction score)
GGCUAGAACUAGUGGAUCCCCCGGCGCCCGGCGGCUCGAGCCCGGGUAAGUGAAAAUAGUCUGCAUGCCGCCGGGCGCCAUGCCUGCAGGUCGACUCUAGAAAACAUG,binding signal,[6],1.38 log2 enrichment (interaction score)
GGCUAGAACUAGUGGAUCCCCCGGCGCCCGGCGGCUCGAGCCCGGGUAAGUGUAAAUCGUCUGCAUGCCGCCGGGCGCCAUGCCUGCAGGUCGACUCUAGAAAACAUG,binding signal,[7],4.21 log2 enrichment (interaction score)
same,binding signal,[8],7.03 log2 enrichment (interaction score)
GGCUAGAACUAGUGGAUCCCCCGGCGCCCGGCGGCUCGAGCCCGGGUAAGUGUAAAUUGUCUGCAUGCCGCCGGGCGCCAUGCCUGCAGGUCGACUCUAGAAAACAUG,binding signal,[7],1.83 log2 enrichment (interaction score)
same,binding signal,[8],7.79 log2 enrichment (interaction score)
GGCUAGAACUAGUGGAUCCCCCGGCGCCCGGCGGCUCGAGCCCGGGUAAGUGUAAUUAGUCUGCAUGCCGCCGGGCGCCAUGCCUGCAGGUCGACUCUAGAAAACAUG,binding signal,[9],2.3 log2 enrichment (interaction score)
same,binding signal,[10],1.88 log2 enrichment (interaction score)
GGCUAGAACUAGUGGAUCCCCCGGCGCCCGGCGGCUCGAGCCCGGGUAAGUCUAAAUAGUCUGCAUGCCGCCGGGCGCCAUGCCUGCAGGUCGACUCUAGAAAACAUG,binding signal,[4],3.84 log2 enrichment (interaction score)
GGCUAGAACUAGUGGAUCCCCCGGCGCCCGGCGGCUCGAGCCCGGGUAAGUGUAAAUAGUCUGCAUGCCGCCGGGCGCCAUGCCUGCAGGUCGACUCUAGAAAACAUG,binding signal,[1],4.62 log2 enrichment (interaction score)
same,binding signal,[9],4.55 log2 enrichment (interaction score)
same,binding signal,[2],3.4 log2 enrichment (interaction score)
same,binding signal,[6],3.26 log2 enrichment (interaction score)
same,binding signal,[10],4.23 log2 enrichment (interaction score)
